Measured values from PubChem BioAssay.
Values joined by “and” are separate entries in the source; they are usually repeats but may differ in a detail not shown here. Equal values may be shown once. Results filed as inconclusive are left out. More than one record can exist for a structure, and the calls need not agree. Active and inactive are the calls of the source. Unless noted, no stated cut-off is given here; in the data, active means inhibition above about 80%; inactive means the rest.

Legend:
[1] = SU-DIPG-VI glioma cell viability, MIPE4.0 library, CellTiter-Glo luminescence, qHTS (AID 1347066; cut-off not given, nearly all actives have AC50 up to about 30 µM;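 further: cells exposed to compound for 48 hours before readout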); details: CellTiter-Glo ATP luminescence
[2] = survival rescue of mitochondrial mutant cells in low glucose, primary screen, MELAS cybrids, Rieske KO mouse fibroblasts, CellTiter-Glo (AID 1508586;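 active means mean z-score across replicates of 1.96 or higher in either the MELAS or the Rieske mutant cell line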;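 further: z relative to plate mean and SD of compound and empty wells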)
[3] = molecular target: NAD(+) hydrolase SARM1 (Homo sapiens) (UniProt Q6SZW1); test: SARM1 TIR NADase inhibitors, cell lysate, NAD-Glo luminescence (AID 1508614;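 active means compound whose remaining NAD level is above about 45 nM, limit read from the data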); details: SAM-TIR HEK293T lysate NADase, at 1 µM, stronger effect = higher value
[4] = molecular target: Mitogen-activated protein kinase 7 (Homo sapiens) (UniProt Q13164); test: ERK5 transactivation activators in reporter cells, primary screen, cell-based, HTS (AID 1508626;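 active means luciferase signal above three times the same-plate solvent-only control wells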;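 further: luciferase driven by Gal4-ERK5 fusion binding five Gal4 sites before minimal TATA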); details: HeLa Gal4-ERK5 transactivation, 18 h, at 5 µM, stronger effect = higher value
[5] = viability rescue of complex I mutant cybrids, primary screen, cell-based, galactose medium, ATP luminescence (AID 1645843;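 active means z-score of at least 1.8 in each of two replicates, scored against plate mean and spread of sample wells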;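 further: positive z means more ATP and so rescue of galactose-driven cybrid death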); details: complex I mutant cybrid cells, 72 h, stronger effect = higher value
[6] = sensitizers of A549 cells to miR-34 induction, primary screen, imaging, A549 dox-inducible miR-34, nuclei and caspase counts (AID 1347080;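 active means compounds whose cell count with miR-34 switched on is under 0.7 times the count with it off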); details: A549 miR-34 inducible, Hoechst nuclei count, 48 h
[7] = phospholipid biosynthesis inhibitors in animal cells, primary screen, cell-based, LOPAC library, screen 4 (AID 1347384; call rule not given here); details: phospholipid biosynthesis inhibition screen, at 10 µM
[8] = LFS_MB_P medulloblastoma growth inhibition, cell-based, chromothripsis tumors, cisplatin or BGB combos (AID 1671449); details: LFS_MB_P medulloblastoma cells;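 further: cells exposed for 96 hours; 0% = vehicle DMSO and 100% = killing by high DMSO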
[9] = HDN33 neuroblastoma growth inhibition, cell-based, chromothripsis tumors, cisplatin or BGB combos (AID 1671450); details: HDN33 neuroblastoma cells, stronger effect = higher value;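 further: cells exposed to compound for four days; 0% = vehicle DMSO and 100% = cell killing by high DMSO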
[10] = ICB984 medulloblastoma cell growth inhibition, synergistic combos for chromothripsis tumors, cisplatin or BGB combos (AID 1671451; call rule not given here;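 further: cells exposed for 96 hours before readout; 0% = vehicle DMSO and 100% = killing by high DMSO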); details: ICB984 medulloblastoma cells, drug combinations, stronger effect = higher value
[11] = LFS_MB_1R medulloblastoma cell growth inhibition, synergistic combos for chromothripsis tumors, cisplatin or BGB combos (AID 1671452); details: LFS_MB_1R medulloblastoma cells, stronger effect = higher value;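 further: cells exposed for 96 hours before readout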
[12] = HTB85 osteosarcoma cell growth inhibition, synergistic combos for chromothripsis tumors, BGB or cisplatin IC20 combos (AID 1671453); details: HTB85 osteosarcoma cells, drug combinations, stronger effect = higher value;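 further: cells exposed for 96 hours before readout; 0% = vehicle DMSO and 100% = high DMSO killing control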
[13] = CRL2098 osteosarcoma cell growth inhibition, synergistic combos for chromothripsis tumors, BGB or cisplatin IC20 combos (AID 1671454); details: CRL2098 osteosarcoma cells, drug combinations, stronger effect = higher value;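 further: cells exposed for 96 h before readout; 0% = vehicle DMSO and 100% = killing by high DMSO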
[14] = HD-MB03 medulloblastoma cell growth inhibition, synergistic combos for chromothripsis tumors, BGB or cisplatin IC20 combos (AID 1671455; in the data active means inhibition above about 83%;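 further: 0% = vehicle DMSO and 100% = high DMSO as cytotoxic control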); details: HD-MB03 medulloblastoma cells, stronger effect = higher value
[15] = SU-DIPG-XXV glioma cell viability, MIPE5.0 library, qHTS (AID 1347068; cut-off not given, nearly all actives have IC50 up to about 30 µM)
[16] = MELAS cybrid survival, CellTiter-Glo 48 h, stronger effect = higher value
[17] = Rieske KO mouse fibroblast survival, CellTiter-Glo 72 h
[18] = stronger effect = lower value, cell number ratio, induced over uninduced
[19] = measured here: relative caspase fold change +Dox/-Dox
[20] = measured here: total cells with miR-34 induction, stronger effect = lower value
[21] = measured here: total cells without miR-34 induction
[22] = measured here: combination with BGB IC40, at 0.05 µM

Sequence of NAD(+) hydrolase SARM1 (Homo sapiens) (Q6SZW1 whole entry, looked up, the tested form may be a part): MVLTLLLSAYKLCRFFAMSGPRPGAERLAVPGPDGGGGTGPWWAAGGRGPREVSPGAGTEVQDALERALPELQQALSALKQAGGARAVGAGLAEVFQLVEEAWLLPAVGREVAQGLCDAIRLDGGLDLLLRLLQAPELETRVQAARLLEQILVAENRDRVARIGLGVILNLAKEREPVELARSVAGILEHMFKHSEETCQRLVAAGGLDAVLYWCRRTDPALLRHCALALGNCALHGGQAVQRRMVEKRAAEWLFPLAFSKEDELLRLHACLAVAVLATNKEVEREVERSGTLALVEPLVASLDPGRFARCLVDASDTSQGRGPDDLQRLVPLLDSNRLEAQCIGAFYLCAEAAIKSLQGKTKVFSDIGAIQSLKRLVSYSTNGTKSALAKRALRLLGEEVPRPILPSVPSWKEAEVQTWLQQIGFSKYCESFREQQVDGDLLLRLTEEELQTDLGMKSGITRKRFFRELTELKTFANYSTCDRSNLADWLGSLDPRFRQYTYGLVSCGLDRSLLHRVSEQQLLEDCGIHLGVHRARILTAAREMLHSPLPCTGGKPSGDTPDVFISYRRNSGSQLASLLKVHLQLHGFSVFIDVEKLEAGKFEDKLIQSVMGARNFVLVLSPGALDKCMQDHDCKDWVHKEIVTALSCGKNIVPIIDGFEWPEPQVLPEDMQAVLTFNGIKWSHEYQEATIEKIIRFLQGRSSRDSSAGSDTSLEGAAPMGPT
Sequence of Mitogen-activated protein kinase 7 (Homo sapiens) (Q13164 whole entry, looked up, the tested form may be a part): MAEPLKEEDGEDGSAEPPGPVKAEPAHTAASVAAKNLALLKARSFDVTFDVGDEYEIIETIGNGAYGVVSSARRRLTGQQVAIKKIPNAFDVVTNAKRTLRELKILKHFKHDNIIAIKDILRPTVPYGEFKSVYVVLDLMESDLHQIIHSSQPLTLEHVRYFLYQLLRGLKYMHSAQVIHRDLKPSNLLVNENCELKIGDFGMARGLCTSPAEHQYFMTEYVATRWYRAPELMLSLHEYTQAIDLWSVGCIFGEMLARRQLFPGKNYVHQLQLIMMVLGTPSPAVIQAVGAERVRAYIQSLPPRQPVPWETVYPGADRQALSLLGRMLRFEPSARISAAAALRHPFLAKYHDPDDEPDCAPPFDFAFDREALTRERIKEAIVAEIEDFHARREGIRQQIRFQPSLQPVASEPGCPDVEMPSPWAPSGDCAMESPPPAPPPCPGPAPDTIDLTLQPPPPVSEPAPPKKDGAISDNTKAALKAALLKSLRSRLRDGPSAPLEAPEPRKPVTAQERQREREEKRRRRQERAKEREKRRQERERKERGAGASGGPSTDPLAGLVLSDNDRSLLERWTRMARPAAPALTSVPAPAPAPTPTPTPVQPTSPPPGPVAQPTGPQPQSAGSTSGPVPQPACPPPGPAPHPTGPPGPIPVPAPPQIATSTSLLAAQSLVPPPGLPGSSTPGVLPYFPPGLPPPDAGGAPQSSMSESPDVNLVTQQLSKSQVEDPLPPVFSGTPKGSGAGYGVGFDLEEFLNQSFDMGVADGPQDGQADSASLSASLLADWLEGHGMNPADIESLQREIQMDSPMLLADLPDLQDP

SMILES: CN1CCN(CCCN2c3ccccc3Sc3ccc(Cl)cc32)CC1
- AC50 [1]: 16.6 µM (active)
- z-score [2, 16]: -0.995 (inactive)
- z-score [2, 17]: -0.206
- remaining NAD [3]: 10 nM (inactive)
- luciferase signal [4]: 80 AU (inactive)
- z-score [5]: -1.35 (inactive) and -1.42 (inactive)

SMILES: Cc1cn([C@H]2C=C[C@@H](CO)O2)c(=O)[nH]c1=O
- outcome [1]: inactive
- fold change [6, 18]: 0.956 (inactive) and 1.02 (inactive)
- fold change [6, 19]: 1.47 and 1.86
- cell count [6, 20]: 8230 and 8880
- cell count [6, 21]: 8610 and 8700
- outcome [7]: inactive
- z-score [2, 16]: 0.426 (inactive)
- z-score [2, 17]: -0.562
- remaining NAD [3]: 21 nM (inactive)
- z-score [5]: 0.32 (inactive) and 1.07 (inactive)

SMILES: CCn1cc(C(=O)O)c(=O)c2cc(F)c(N3CCNCC3)nc21
- outcome [1]: inactive
- fold change [6, 18]: 0.955 (inactive) and 0.936 (inactive) and 0.839 (inactive)
- fold change [6, 19]: 0.759 and 2.37 and 1.38
- cell count [6, 20]: 8750 and 11500 and 9060
- cell count [6, 21]: 9160 and 12300 and 10800
- z-score [2, 16]: -0.278 (inactive) and 0.526 (inactive) and -0.113 (inactive)
- z-score [2, 17]: 0.647 and 0.794 and 0.23
- remaining NAD [3]: 10 nM (inactive)
- luciferase signal [4]: 40 AU (inactive)
- z-score [5]: -0.075 (inactive)
- inhibition ([8]; at 0.5 µM, stronger effect = higher value): 95.5% (active) and -29.1% (inactive)
- inhibition ([8]; measured here: combination with BGB IC20, at 0.005 µM): -19.8% and -22.4%
- inhibition ([8]; measured here: combination with BGB IC40, at 0.005 µM): -56.7% and 0.955%
- inhibition [8, 22]: -47.1% and -2.69%
- inhibition ([8]; measured here: combination with cisplatin, at 0.5 µM, stronger effect = higher value): 108% and -48.6%
- inhibition ([8]; measured here: combination with cisplatin, at 5 µM, stronger effect = higher value): -38.7% and -12%
- inhibition ([9]; BGB combo, at 5 µM): -53.5% and -12.2%
- inhibition ([9]; at 0.5 µM): -20.8% (inactive) and 3.72% (inactive)
- inhibition ([9]; cisplatin combo, at 5 µM): -17.5% and -19.5%
- inhibition ([9]; measured here: with BGB IC20 combination, at 0.5 µM): -36.2% and -5.94%
- inhibition ([9]; measured here: with cisplatin IC20 combination, at 0.5 µM): 4.58% and 5.43%
- inhibition ([9]; single agent, at 5 µM): -41.7% and 2.78%
- inhibition ([10]; BGB IC20 combo, at 0.005 µM): -24.2% and -17.5%
- inhibition ([10]; BGB IC40 combo, at 0.005 µM): -20.3% and -26.8%
- inhibition ([10]; BGB IC40 combo, at 0.05 µM): -25.4% and -9.4%
- inhibition ([10]; at 0.5 µM): -21.1% (inactive) and -10.7% (inactive)
- inhibition ([10]; cisplatin combo, at 0.05 µM): -31.9% and -9.4%
- inhibition ([10]; cisplatin combo, at 0.5 µM): -30.1% and -9.09%
- inhibition ([10]; cisplatin combo, at 5 µM): -14.7% and -13.9%
- inhibition ([10]; measured here: 5 uM single agent, at 5 µM): -13.9% and -18.7%
- inhibition ([11]; at 0.5 µM): -40% (inactive) and 2.92% (inactive)
- inhibition [11, 22]: -27.4% and 5.91%
- inhibition ([11]; measured here: combination with cisplatin, at 0.5 µM): -80.9% and -14.1%
- inhibition ([11]; measured here: combination with cisplatin, at 5 µM): -47.5% and -13.9%
- inhibition ([12]; at 0.5 µM): -12.7% (inactive) and -3.77% (inactive)
- inhibition ([12]; measured here: with BGB IC20, at 0.5 µM): 1.15% and -26.8%
- inhibition ([12]; measured here: with BGB IC20, at 5 µM): -15.3% and -6.32%
- inhibition ([12]; measured here: with cisplatin IC20, at 0.5 µM): -12.7% and 12.5%
- inhibition ([12]; measured here: with cisplatin IC20, at 5 µM): -14.2% and -4.27%
- inhibition ([12]; single agent, at 5 µM): 1.99% and -0.637%
- inhibition ([13]; at 0.5 µM): -80.2% (inactive) and -23.4% (inactive)
- inhibition ([13]; measured here: combination with BGB at IC20, at 0.5 µM): -85.1% and -50.3%
- inhibition ([13]; measured here: combination with cisplatin at IC20, at 0.5 µM): -99.8% and 10.9%
- inhibition ([14]; at 0.5 µM): -13.7% (inactive) and -3.13% (inactive)
- inhibition ([14]; measured here: combo with BGB at IC20, at 0.5 µM): -9.56% and -6.49%
- inhibition ([14]; measured here: combo with cisplatin at IC20, at 0.5 µM): -20.1% and 4.15%

SMILES: CC(=O)Nc1ccc(O)cc1
- outcome [1]: inactive
- outcome [15]: inactive
- fold change [6, 18]: 0.829 (inactive) and 0.996 (inactive) and 0.866 (inactive)
- fold change [6, 19]: 0.925 and 0.621 and 1.43
- cell count [6, 20]: 8180 and 9760 and 10200
- cell count [6, 21]: 9870 and 9800 and 11800
- z-score [2, 16]: 0.35 (inactive)
- z-score [2, 17]: -0.0609
- remaining NAD [3]: 10 nM (inactive)
- luciferase signal [4]: 40 AU (inactive)
- z-score [5]: -0.13 (inactive)
